Compound activity (PubChem BioAssay)
Cruzain inh noDet: blocks cruzain activity in detergent-free assay; P25779; purified cruzain, Z-FR-AMC fluorescence, no detergent; Potency, µM, without a hit: max response, negative = inhibition, usual class: inhibitors; actives 2.3% (n = 200,000);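 also: plate controls were enzyme without inhibitor for no effect and buffer without enzyme for full effect; nearly all actives have a fitted effect of over 40% in size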
Target sequence (P25779 123-467 limits assumed): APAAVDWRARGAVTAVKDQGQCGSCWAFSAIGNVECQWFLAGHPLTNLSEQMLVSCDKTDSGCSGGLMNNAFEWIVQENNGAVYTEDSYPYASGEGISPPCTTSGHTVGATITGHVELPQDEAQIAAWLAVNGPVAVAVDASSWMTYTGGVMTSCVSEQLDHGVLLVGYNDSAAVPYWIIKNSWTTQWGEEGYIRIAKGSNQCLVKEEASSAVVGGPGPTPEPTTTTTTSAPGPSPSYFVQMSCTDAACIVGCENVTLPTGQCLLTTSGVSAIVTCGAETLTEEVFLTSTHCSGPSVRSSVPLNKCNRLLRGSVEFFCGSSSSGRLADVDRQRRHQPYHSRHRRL
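Purified cruzain at 1.5 nM, pre-incubated 15 min with compound at room temperature in 100 mM sodium acetate pH 5.5, 5 mM DTT, 0.00005% Triton X-100. Reaction started with 2 uM Z-FR-AMC; AMC fluorescence increase over 60 s gives rate.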
Cruzain Triton: inhibitors of Trypanosoma cruzi cruzain with detergent; Potency, µM, for the others: max response, negative = inhibition, usual class: inhibitors; actives 0.43% (n = 200,000); P25779; purified cruzain, Z-FR-AMC fluorescence, 0.01% Triton;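 also: plate controls were neutral wells for no effect and buffer without enzyme for full effect; nearly all actives have a fitted effect of over 40% in size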
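Read-out: AMC fluorescence (360 nm excitation, 450 nm emission), four reads over 2 min, first-to-third difference used. Conditions: cruzain 1.5 nM, Z-FR-AMC 2 uM, pH 5.5 acetate, 5 mM DTT, 0.01% Triton X-100.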
* = called active by the depositor; u = inconclusive. This is a sample that favours compounds with a hit; in the whole collection about 2.5% have one here. Calls follow the shape of the dose curve; as a rule, active = well fitted curve in the direction sought with a large enough effect; inconclusive = small, poorly fitted or top-dose-only effect, or another doubt; inactive = no such curve, though single readings can be large; an effect the other way counts as inactive or inconclusive. Potency is read from the fitted curve at half-maximal effect.

SMILES | Cruzain inh noDet | Cruzain Triton
Cc1ccc(C(=O)N2CCN(c3ccc(NC(=O)CSc4ccc(Cl)cc4)cc3)CC2)cc1 | 6% | -4%
O=C(CSc1nc2c([nH]c3ccccc32)c(=O)n1-c1ccc(F)cc1)NCc1ccc(F)cc1 | 8% | -1%
O=c1cc(CN2CCN(Cc3ccccc3)CC2)c2cc(Cl)ccc2o1 | -8% | -4%
OCCN1CCN(C(=S)c2ccc(Cl)c(Cl)c2)CC1 | 25µM* | -28%
O=C(NCc1ccco1)c1ccc(Cn2c(=O)c3sccc3n(Cc3cccc(F)c3)c2=O)cc1 | 25µM* | 5%
O=C(/C=C/c1ccccc1)NC(NC(=S)Nc1ccc(Cl)cc1)C(Cl)(Cl)Cl (configuration not stated) | u | -1%
O=C(c1ccc(Br)o1)N1CCN(Cc2ccc3c(c2)OCO3)CC1 | 12% | 5%
CC(CCc1ccccc1)NC(=O)c1ccccc1 (configuration not stated) | 10% | 1%
CCCCCc1c2c(cc(O)c1C(=O)O)OC(=O)c1cc(C(=O)CCCC)c(OC)cc1O2 | u | 18µM*
Cc1cccc(OCC(=O)Nc2cccc(-c3nnc(-c4ccccc4)o3)c2)c1C | 25µM* | 0%
Cc1ccccc1-c1ccc2ncnc(-n3ccnc3)c2c1 | -7% | -2%
CCOC(=O)c1cccc(NC(=O)C2=C(C)C(=O)OC23CCCCC3)c1 | -3% | -2%
COc1ccc(OC)c(-n2cnnn2)c1 | 2% | 5%
COc1ccc(COc2cc(-c3cccc(OC)c3)nc3ccc(NC(=O)c4ccc(N(C)C)cc4)cc23)cc1 | 6.3µM* | -2%
COc1ccc2c(c1)C(=O)[C@@H](OC(=O)Nc1cc(OC)c(OC)c(OC)c1)[C@H](c1ccc(OC)c(Br)c1)O2 | -15% | -1%
CCC(C)c1ccccc1NC(=O)COC(=O)c1ccc(N2CCCC2)c([N+](=O)[O-])c1 (configuration not stated) | -3% | 0%
Cc1cc(C(=O)Cn2nnc(-c3ccc(Cl)cc3)n2)c(C)n1-c1ccccc1 | u | -3%
COc1ccccc1N1CCN(S(=O)(=O)c2cc(C(=O)Nc3ccc(Oc4ccccc4)cc3)ccc2F)CC1 | 7.9µM* | 0%
CC1CC1C(=O)OCc1cc(=O)n2cc(Br)ccc2n1 (configuration not stated) | -3% | 1%
COc1cccc(C(=O)Oc2cc3c4c(c2)C(C)=CC(C)(C)N4C(=O)C3=O)c1 | 14% | -4%
Cc1cccc(C)c1Nc1sc(C(=O)c2ccccc2)c(N)c1S(=O)(=O)c1ccccc1 | 16µM* | -1%
CC(C)(C)OC(=O)[C@H](C1N[C@@H](C(=O)O)C(C)(C)S1)N1C(=O)c2ccccc2C1=O (some centres not stated) | 22% | 4%
CC(=O)N1CCN(c2ccc(NC(=O)c3ccc(N4CCCC4)c([N+](=O)[O-])c3)cc2Cl)CC1 | 13% | 1%
CCCc1nnc2n1N=C(c1ccc(-c3cc(Cl)ccc3Cl)o1)CS2 | 16µM* | -3%
COc1ccc(CCNC(=O)CCc2c(C)nc3c(c(C)nn3-c3ccccc3)c2C)c(OC)c1 | -4% | -2%
SMILES | Cruzain inh noDet | Cruzain Triton
COc1ccc(OC)c(Nc2nc3ccccc3nc2-n2nc(C)cc2C)c1 | -3% | -3%
O=c1c2c3c(sc2n(Cc2ccc(F)cc2Cl)c(=O)n1-c1ccc(Cl)cc1)CCC3 | 17% | 0%
Cc1cc(=O)oc2c(CN3CCN(C)CC3)c(O)c(Cl)cc12 | u | -22%
CCOC(=O)N1CCN(S(=O)(=O)N2CCCC(C(=O)NCc3cccc(OC)c3)C2)CC1 (configuration not stated) | -2% | 0%
O=C(COC(=O)c1cc(-c2ccccc2)nc2c(Cl)cccc12)c1ccc(F)cc1 | -4% | -2%
Cc1cn2c(=O)c(S(=O)(=O)N3CCN(c4cc(Cl)ccc4C)CC3)c(C)nc2s1 | -2% | -1%
Cc1cccc(NC(=O)c2ccc(F)c(S(=O)(=O)N3CCN(c4ccc(F)cc4)CC3)c2)c1 | u | 0%
Cc1c(-c2nsc(NC(=O)c3ccccc3)n2)nnn1-c1ccc(C(F)(F)F)c(Cl)c1 | 20µM* | -1%
N#Cc1c(NC(=O)COC(=O)C2CC3C=CC2C3)oc(-c2ccccc2)c1-c1ccccc1 (configuration not stated) | 7.9µM* | -7%
Cc1cc(=O)n(CC(=O)NC(C)c2ccccc2)c2c1c(C)nn2C (configuration not stated) | -5% | -1%
CCOc1ccc2nc(NC(=O)CS(=O)(=O)c3ccc(C)cc3)sc2c1 | u | -8%
Cc1cc(NC(=O)c2ccccc2Cl)ccc1NC(=O)c1ccccc1 | 9% | -1%
CCS(=O)(=O)c1ccc(C(=O)N2CCN(c3nc4c(OC)ccc(C)c4s3)CC2)cc1 | u | -9%
CN1CSC2=C(C#N)C(c3cccc(OCc4ccccc4)c3)CC(=O)N2C1 (configuration not stated) | 6% | -13%
CCSC1=C(C#N)C(c2cccs2)C(C(=O)OC)=C(C)N1 (configuration not stated) | -11% | -2%
Cc1ccc(OCC(=O)Nc2ccccc2C(=O)OCc2cc(=O)n3c(C)csc3n2)cc1 | 3% | -1%
O=[N+]([O-])c1ccccc1C1Nc2cccc3cccc(c23)N1 | u | -3%
CCCn1nc([N+](=O)[O-])c(C(C#N)c2nc3ccccc3o2)c(Cl)c1=O (configuration not stated) | 1% | -24%
Cc1c(C)n(Cc2ccc(F)cc2)c2ccc(C(=O)Nc3ccc(Cl)cc3)cc12 | 25µM* | 3%
CCOC(=O)c1cc(-c2ccccc2)n(-c2cccc(C(=O)Nc3cccc(F)c3)c2)c1C | 10µM* | -1%
O=C(Nc1ccccc1-c1nnn(CC(=O)N2CCCc3ccccc32)n1)c1ccc(Cl)cc1 | 32µM* | -6%
CCNc1ncc2nc(-c3cn(C)c4ccccc34)c(=O)n(Cc3cccc(OC)c3)c2n1 | -20% | 4%
Cc1cc(C)cc(OCC(=O)Nc2ccc3c(c2)C(=O)c2ccccc2C3=O)c1 | 25µM* | -1%
CN1CCN(c2ncc3nc(-c4ccccc4)c(=O)n(-c4ccccc4)c3n2)CC1 | u | 25µM*
CCCCCCCCCCCCC[N+](C)(C)Cc1ccccc1 | -8% | -11%
SMILES | Cruzain inh noDet | Cruzain Triton
Nc1cccc(N)c1 | u | 11µM*
Cc1ccc2ncc(C(=O)c3ccc(C)c(C)c3)c(S(=O)(=O)c3ccccc3)c2c1 | -21% | -5%
COc1cc(/C=N/NC(=O)COc2ccc(C)cc2)ccc1OC(=O)c1cccs1 | u | -5%
COc1ccccc1NC(=O)CSc1nc2ccccc2cc1Cc1ccccc1 | 20µM* | 1%
COc1ccc(S(=O)(=O)N2Cc3ccccc3CC2C(=O)Nc2ccc3c(c2)OCO3)cc1 (configuration not stated) | 25µM* | -4%
Cc1ccc(C)c(NC(=O)CSc2nc(=O)n(CCN3CCOCC3)c3c2CCC3)c1 | 11% | -1%
CCc1ccc(C2=Nn3c(nnc3-c3cccs3)SC2)cc1 | -8% | -10%
Cc1c(NC(=O)c2ccc(N3CCCC3)c([N+](=O)[O-])c2)cccc1-c1nc2ccccc2s1 | 7.9µM* | -7%
Clc1nc(-c2cccnc2)nc2scc(-c3ccccc3)c12 | -16% | -4%
Cc1ccc(-n2nc3ccc(NC(=O)/C=C/c4ccco4)cc3n2)cc1 | 16µM* | -7%
